This is part of a sample that, as a whole, favours compounds with a hit. Of some 79,000 tested, about 15% had one in any assay. The source made the active and inactive calls. Cut-off read from the data, not from the text of the source: active = growth inhibition above about 70%; inactive = the rest.
test: NCI Yeast Anticancer Drug Screen. Data for the CLN2oe strain (AID 163);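 note: 0% = growth of vehicle-only control cultures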; details: S. cerevisiae CLN2oe strain, at 100.0 µM, active compounds read high
Method in brief: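 Read-out: yeast growth inhibition, expressed relative to vehicle-only controls. The strain bears an engineered cell-cycle alteration.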

SMILES | growth inhibition
O=CC=C(c1ccccc1)c1ccccc1 | 98% (active)
FC(F)(F)c1nc2nc(Cl)c(Cl)nc2n1CCCN1CCOCC1 | 57% (inactive)
BrCC[P+](c1ccccc1)(c1ccccc1)c1ccccc1 | 95% (active)
N#CSc1ccc(S(N)(=O)=O)cc1 | 66% (inactive)
O=[N+]([O-])c1ccc2nc3ccccc3cc2c1 | 54% (inactive)
O=C(NC(Nc1ccc(F)c(Cl)c1)(C(F)(F)F)C(F)(F)F)C(C(F)(F)F)C(F)(F)F | 97% (active)
O=C(/C=C\c1ccc(Cl)cc1Cl)c1cccs1 | -18% (inactive)
O=C(NCCCCNCCCNC(=O)c1cc(-c2ccccc2)nc2ccccc12)c1cc(-c2ccccc2)nc2ccccc12 | 91% (active)
NC(=NCc1ccccc1)N/N=C\c1ccnc2ccccc12 | 70% (active)
CCCCN(CCCC)CCSc1ccc(Cl)cc1 | 59% (inactive)
COc1cc(C2C3=C(COC3=O)Oc3cc4c(cc32)OCO4)ccc1O (stereo not drawn) | 24% (inactive)
C#CCCCc1ccccc1 | 73% (active)
CCc1ccc(NS(=O)(=O)c2ccccc2)c([N+](=O)[O-])c1 | 73% (active)
COc1ccc(C2c3cc4c(cc3OC(C)(O)C2C)OCO4)c(OC)c1 (stereo not drawn) | 82% (active)
COC(=O)c1ccc(CCC2=CC(=O)C(Br)=CC2=O)cc1 | 35% (inactive)
NNC(=O)CCc1ccc2ccc3ccccc3c2c1 | 60% (inactive)
Cn1c2ccccc2c(=O)c2cc(NC(=O)CCCCC(=O)Nc3ccc4c(c3)c(=O)c3ccccc3n4C)ccc21 | 27% (inactive)
CC(CC(C)(C)[N+](C)(C)C)[N+](C)(C)C (stereo not drawn) | -7% (inactive)
CC1CCN(CCC(=O)c2ccc(Cl)cc2)CC1 | 55% (inactive)
CCCCCCCCCCCCCCC(C(=O)[O-])[n+]1ccccc1 (stereo not drawn) | 26% (inactive)

SMILES | growth inhibition
CNC1C(OC2C(OC3C(O)C(O)C(N=C(N)N)C(O)C3N=C(N)N)OC(C)C2(O)CO)OC(CO)C(O)C1O (stereo not drawn) | -12% (inactive)
O=C(O)c1ccccc1-c1ccccc1C(=O)Nc1ccc2c(c1)Cc1ccccc1-2 | 98% (active)
O=[N+]([O-])c1cccc2nc3ccccc3c(NCCCN3CCOCC3)c12 | 99% (active)
C=CC(C)(O)CCC1C(=C)C(O)CC2C(C)(C)CCCC12C (stereo not drawn) | 28% (inactive)
CN1c2ccc(Cl)cc2C(=O)NC1c1ccc([N+](=O)[O-])s1 (stereo not drawn) | 97% (active)
[O-][n+]1c2ccc(O)cc2nc2ccc(Br)cc21 | 64% (inactive)
O=C1c2ccccc2-c2nc3ccccc3nc21 | 34% (inactive)
CCCCN1C(=O)N(c2ccc(OCC)cc2)C2N(CCCC)C1C(C)(C)C2(C)C (stereo not drawn) | 0% (inactive)
CO[C@H]1C[C@](C)(O)Cc2cc3c(c(O)c21)C(=O)c1c(O)cc2c(c1C3=O)O[C@@H]1O[C@@]2(C)[C@H](O)[C@@H](N(C)C)[C@@H]1O | -33% (inactive)
COc1cc2c(cc1[N+](=O)[O-])C(=O)C(Br)(Br)CCC2 | 93% (active)
O=C1OC(CCl)CN1/N=C/c1ccc([N+](=O)[O-])o1 (stereo not drawn) | -2% (inactive)
CN(C)CCOc1ccc2c(c1)C/C(=C/c1ncc([N+](=O)[O-])n1C)C2=O | 64% (inactive)
CCCCCCCCCCCCCCCCCCN(C)CC(COP(=O)([O-])OCC[N+](C)(C)C)OC (stereo not drawn) | 98% (active)
CC(C)c1ccccc1NC(=O)/C(Cl)=C(\Cl)C(=O)O | 82% (active)
O=[N+]([O-])C(=C(Sc1ccccc1)Sc1ccccc1)C(Cl)=C(Cl)Cl | 32% (inactive)
C(=C\c1ccccc1)/COc1ccccc1C(N1CCOCC1)n1nc2ccccc2n1 (stereo not drawn) | 93% (active)
O=C1C(Nc2ccccc2)=C(Oc2ccccc2)C(=O)c2ccccc21 | -4% (inactive)
CCN(CC)CCN1C(=O)c2cccc3cc(OC)cc(c23)C1=O | 24% (inactive)
CN(C)Cc1cc(N=Nc2ccc(Cl)cc2)cc(CN(C)C)c1O | 18% (inactive)

test: NCI Yeast Anticancer Drug Screen. Data for the cln2 rad14 strain (AID 165);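 note: 0% = growth equal to vehicle treated cultures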; details: S. cerevisiae cln2 rad14 strain, at 5.0 µM (retest, dose inferred, filed as 0.5), active compounds read high
Method in brief: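 cln2 rad14 yeast strain; compound exposure; growth inhibition read vs vehicle controls.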

SMILES | growth inhibition
O=CC=C(c1ccccc1)c1ccccc1 | 36% (inactive)
FC(F)(F)c1nc2nc(Cl)c(Cl)nc2n1CCCN1CCOCC1 | -16% (inactive)
BrCC[P+](c1ccccc1)(c1ccccc1)c1ccccc1 | 43% (inactive)
N#CSc1ccc(S(N)(=O)=O)cc1 | 64% (inactive)
O=[N+]([O-])c1ccc2nc3ccccc3cc2c1 | -59% (inactive)
O=C(NC(Nc1ccc(F)c(Cl)c1)(C(F)(F)F)C(F)(F)F)C(C(F)(F)F)C(F)(F)F | 43% (inactive)
O=C(/C=C\c1ccc(Cl)cc1Cl)c1cccs1 | 9% (inactive)
O=C(NCCCCNCCCNC(=O)c1cc(-c2ccccc2)nc2ccccc12)c1cc(-c2ccccc2)nc2ccccc12 | 40% (inactive)
NC(=NCc1ccccc1)N/N=C\c1ccnc2ccccc12 | 9% (inactive)
CCCCN(CCCC)CCSc1ccc(Cl)cc1 | 0% (inactive)
COc1cc(C2C3=C(COC3=O)Oc3cc4c(cc32)OCO4)ccc1O (stereo not drawn) | 43% (inactive)
C#CCCCc1ccccc1 | 17% (inactive)
CCc1ccc(NS(=O)(=O)c2ccccc2)c([N+](=O)[O-])c1 | 0% (inactive)
COc1ccc(C2c3cc4c(cc3OC(C)(O)C2C)OCO4)c(OC)c1 (stereo not drawn) | 5% (inactive)
COC(=O)c1ccc(CCC2=CC(=O)C(Br)=CC2=O)cc1 | 4% (inactive)
NNC(=O)CCc1ccc2ccc3ccccc3c2c1 | -28% (inactive)
Cn1c2ccccc2c(=O)c2cc(NC(=O)CCCCC(=O)Nc3ccc4c(c3)c(=O)c3ccccc3n4C)ccc21 | -1% (inactive)
CC(CC(C)(C)[N+](C)(C)C)[N+](C)(C)C (stereo not drawn) | 35% (inactive)
CC1CCN(CCC(=O)c2ccc(Cl)cc2)CC1 | 14% (inactive)
CCCCCCCCCCCCCCC(C(=O)[O-])[n+]1ccccc1 (stereo not drawn) | 8% (inactive)

SMILES | growth inhibition
CNC1C(OC2C(OC3C(O)C(O)C(N=C(N)N)C(O)C3N=C(N)N)OC(C)C2(O)CO)OC(CO)C(O)C1O (stereo not drawn) | 11% (inactive)
O=C(O)c1ccccc1-c1ccccc1C(=O)Nc1ccc2c(c1)Cc1ccccc1-2 | -27% (inactive)
O=[N+]([O-])c1cccc2nc3ccccc3c(NCCCN3CCOCC3)c12 | 98% (active)
C=CC(C)(O)CCC1C(=C)C(O)CC2C(C)(C)CCCC12C (stereo not drawn) | 50% (inactive)
CN1c2ccc(Cl)cc2C(=O)NC1c1ccc([N+](=O)[O-])s1 (stereo not drawn) | 37% (inactive)
[O-][n+]1c2ccc(O)cc2nc2ccc(Br)cc21 | 16% (inactive)
O=C1c2ccccc2-c2nc3ccccc3nc21 | 25% (inactive)
CCCCN1C(=O)N(c2ccc(OCC)cc2)C2N(CCCC)C1C(C)(C)C2(C)C (stereo not drawn) | -3% (inactive)
CO[C@H]1C[C@](C)(O)Cc2cc3c(c(O)c21)C(=O)c1c(O)cc2c(c1C3=O)O[C@@H]1O[C@@]2(C)[C@H](O)[C@@H](N(C)C)[C@@H]1O | 25% (inactive)
COc1cc2c(cc1[N+](=O)[O-])C(=O)C(Br)(Br)CCC2 | 25% (inactive)
O=C1OC(CCl)CN1/N=C/c1ccc([N+](=O)[O-])o1 (stereo not drawn) | 4% (inactive)
CN(C)CCOc1ccc2c(c1)C/C(=C/c1ncc([N+](=O)[O-])n1C)C2=O | 13% (inactive)
CCCCCCCCCCCCCCCCCCN(C)CC(COP(=O)([O-])OCC[N+](C)(C)C)OC (stereo not drawn) | 22% (inactive)
CC(C)c1ccccc1NC(=O)/C(Cl)=C(\Cl)C(=O)O | 13% (inactive)
O=[N+]([O-])C(=C(Sc1ccccc1)Sc1ccccc1)C(Cl)=C(Cl)Cl | 44% (inactive)
C(=C\c1ccccc1)/COc1ccccc1C(N1CCOCC1)n1nc2ccccc2n1 (stereo not drawn) | 11% (inactive)
O=C1C(Nc2ccccc2)=C(Oc2ccccc2)C(=O)c2ccccc21 | -7% (inactive)
CCN(CC)CCN1C(=O)c2cccc3cc(OC)cc(c23)C1=O | 27% (inactive)
CN(C)Cc1cc(N=Nc2ccc(Cl)cc2)cc(CN(C)C)c1O | 39% (inactive)

— PubChem BioAssay (NCI)
